Assay outcomes deposited in PubChem by National Center for Advancing Translational Sciences (NCATS).
VACV mCherry inh: inhibitors of vaccinia virus infection (mCherry reporter signal); Vaccinia virus mCherry reporter infection, fluorescence; Potency, µM (series often up to 36.5 µM), inactives show at the highest dose activity change, negative = inhibition, hits mostly inhibitors; actives 0.63% (n = 310,000); calls by dose curve; tested in A549 cells; also: potency is read from the fitted curve at half-maximal effect; nearly all actives have a fitted effect of over 35% in size
Lassa entry inh: blocks Lassa virus binding to or entry into cells. Potency, µM (series often up to 37.9 µM), for inactives: top-dose activity change, negative = inhibition, usual class: inhibitors. Lassa virus pseudotype entry inhibition, cell reporter. actives 1.2% (n = 300,000). AID 540256; calls by dose curve; tested in HEK293 cells; also: potency is read from the fitted curve at half-maximal effect; nearly all actives have a fitted effect of over 50% in size
Marburg entry inh: inhibitors of Marburg virus binding or cell entry; Marburg virus pseudotyped entry inhibition, cell reporter; Potency, µM (series often up to 37.8 µM), without a hit: top-dose activity change, negative = inhibition, hits mostly inhibitors; actives 1.8% (n = 300,000); calls by dose curve; tested in HEK293 cells; also: potency is read from the fitted curve at half-maximal effect
Vaccinia Venus: inhibitors of vaccinia virus (Venus reporter); Vaccinia virus Venus reporter expression, fluorescence; Potency, µM (doses to about 36.5 µM), without a hit: at the top dose activity change, negative = inhibition, most hits filed as inhibitors; actives 0.46% (n = 330,000); AID 720580; calls by dose curve; tested in A549 cells; also: potency is read from the fitted curve at half-maximal effect; nearly all actives have a fitted effect of over 30% in size
FMDV antiviral: antivirals against foot and mouth disease virus; FMDV antiviral cell-based qHTS; AID 1159524; Potency, µM (series often up to 57.9 µM), inactives show top-dose activity change, negative = inhibition, hits mostly inhibitors; actives 1.2% (n = 410,000); calls by dose curve; tested in HEK293T cells; also: read-out not given here; potency is read from the fitted curve at half-maximal effect; nearly all actives have a fitted effect of over 45% in size
HCMV inh: blocks human cytomegalovirus replication; HFF cells, HCMV-luciferase reporter, 72 h; stronger effect = lower value; activity change, negative = inhibition, % at 57.5 µM; actives 4.5% (n = 410,000); in the data active = activity change below about -60%; inconclusive = no clear call, values can overlap the other calls; inactive = above about -39%
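After 16 h attachment at 37C, HFF cells received test compound and HCMV-luciferase (1 PFU/cell); reporter luminescence read 72 h later, data normalized against buffer-only and known inhibitor Salinomycin.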
An asterisk follows results filed as active; [ ] = dose if it differs, or a comment. An excerpt weighted towards active compounds, which were near 6.5% of everything screened. % is scaled to controls: 0 for no effect and ±100 for the full control effect.

Cc1cccnc1N(C(=O)Nc1cccc(Cl)c1)C1=NCC(C)(C)S1 was read as VACV mCherry inh -10%, Lassa entry inh 3%, Marburg entry inh -8%, Vaccinia Venus -9%, FMDV antiviral 2% and HCMV inh -62*.
Screening Cc1ccc(-c2c(C(=O)NCCc3ccccc3)oc(=O)c3ccccc23)cc1 returned VACV mCherry inh -11%[7.34 µM], Lassa entry inh 22%[46.1 µM], Marburg entry inh 0%[46.1 µM], Vaccinia Venus -6%[7.34 µM], FMDV antiviral -23% and HCMV inh 65.
Screening CC(=O)c1ccc(N/N=C(/C(N)=O)C2=NC(C)(C)Cc3ccccc32)cc1 returned VACV mCherry inh inconclusive, Lassa entry inh 2.9µM*, Marburg entry inh 3.3µM*, Vaccinia Venus inconclusive, FMDV antiviral 0% and HCMV inh inconclusive.
For COc1cc(OC)cc(-c2c(-c3cccs3)c3cc(-c4ccc(N(C)C)nc4)ccc3n2C)c1 the results were VACV mCherry inh -9%, Vaccinia Venus -26%, FMDV antiviral 0% and HCMV inh -26.
Screening COc1ccc(NC(=O)CCCS(=O)(=O)c2nc(-c3ccccc3OC)cc(C(F)(F)F)n2)c(OC)c1 returned VACV mCherry inh -6%, Lassa entry inh inconclusive, Marburg entry inh inconclusive, Vaccinia Venus 5%, FMDV antiviral 7% and HCMV inh 14.
Screening CCC(O)C1CCN(C(=O)c2cc(COc3ccc4ncccc4c3)on2)CC1 (stereo not drawn) returned VACV mCherry inh -18%, Lassa entry inh inconclusive, Marburg entry inh inconclusive, Vaccinia Venus -24% and FMDV antiviral inconclusive.
`Cc1nn(-c2ccc(NC(=O)c3ccncc3)cc2)c(C)c1Cl` gave VACV mCherry inh -12%, Lassa entry inh inconclusive, Marburg entry inh inconclusive, Vaccinia Venus -14%, FMDV antiviral 18µM* and HCMV inh -91*.
For O=C(Nc1cccc(F)c1)[C@H](CSCc1ccccc1)N1Cc2ccccc2C1=O the results were VACV mCherry inh -14%, Lassa entry inh 0%[46.1 µM], Marburg entry inh inconclusive, Vaccinia Venus -11%, FMDV antiviral 10% and HCMV inh 5.
CCc1ccc(-c2cn3nc(C)c(C)nc3n2)cc1 was read as Lassa entry inh inconclusive, Marburg entry inh 2.1µM*, FMDV antiviral -46% and HCMV inh -87*.
`CCCN(CCC)c1nc(-c2ccccc2F)nc2ccccc12` gave VACV mCherry inh -13%, Lassa entry inh 5%[46.1 µM], Vaccinia Venus -3%, FMDV antiviral inconclusive and HCMV inh -2.
`CC(=O)N(O)[C@@H]1c2cc(C#N)ccc2OC(C)(C)[C@H]1O` gave FMDV antiviral -5%.
Screening COc1ccccc1-c1nnc2sc(-c3ccc(N(C)C)cc3)nn12 returned VACV mCherry inh inconclusive, Lassa entry inh inconclusive, Marburg entry inh inconclusive, Vaccinia Venus inconclusive, FMDV antiviral -2% and HCMV inh -93*.
CCC[n+]1c2ccccc2cc2ccccc21 was read as VACV mCherry inh inconclusive, Lassa entry inh inconclusive, Marburg entry inh inconclusive, Vaccinia Venus -6%, FMDV antiviral inconclusive and HCMV inh -70*.
`Cc1ccc(C2C=C(c3ccccc3OC(F)F)Nc3ncnn32)cc1` (stereo not drawn) gave VACV mCherry inh inactive, Lassa entry inh -5%, Marburg entry inh -15%, Vaccinia Venus -4%, FMDV antiviral -18% and HCMV inh -20.
For CC(C)C(=O)N1CCC(c2nc(-c3ccc(S(=O)(=O)N4CCCC4)cc3)no2)CC1 the results were VACV mCherry inh -16%, Lassa entry inh inconclusive, Marburg entry inh -25%, Vaccinia Venus -8%, FMDV antiviral 3% and HCMV inh -73*.
For O=C(Nc1ccccc1Br)C1CC(=O)N(c2ccc3c4c(cccc24)CC3)C1 (stereo not drawn) the results were VACV mCherry inh -13%, Lassa entry inh inconclusive, Marburg entry inh 10µM*, Vaccinia Venus 0%, FMDV antiviral -3% and HCMV inh -29.
CCOC(=O)c1csc(NC(=O)c2ccccc2)n1 was read as VACV mCherry inh 34%, Vaccinia Venus 2%, FMDV antiviral 22% and HCMV inh 77.
C=Nc1ccc(/C=C/c2ccnc3ccccc23)cc1 was read as VACV mCherry inh -23% and Vaccinia Venus -26%.
`CC(C)(C)c1ccc(S(=O)(=O)N2CCC(c3ccncc3)CC2)cc1` gave VACV mCherry inh inconclusive, Lassa entry inh inconclusive, Vaccinia Venus -29%, FMDV antiviral inconclusive and HCMV inh -83*.
